Data reported in PubChem BioAssay (NCI).
About 83,000 compounds went through this panel and 20% of them were active in at least one assay; those are over-represented in the sample as a whole.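 Cell lines were cultured in 96-well plates, exposed to a single compound concentration, and assessed for percent growth 48 hours later.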 A number with no mark means an inactive call. Active and inactive are the calls of the source. Rule for the calls: active = growth percent below 10; inactive = the rest.

How the values were obtained:
Experiment in all cases: NCI-60 one-dose screen, 48 h (100 = growth as untreated, 0 = no growth, -100 = all killed)
Conditions in all cases: 10 µM unless noted
NCI-H23 lung = test system: NCI-H23 lung
NCI-H226 lung = test system: NCI-H226 lung
NCI-H322M lung = test system: NCI-H322M lung
HOP-62 NSCLC = test system: HOP-62 NSCLC
NCI-H460 lung = test system: NCI-H460 lung
HOP-92 NSCLC = test system: HOP-92 NSCLC
NCI-H522 lung = test system: NCI-H522 lung
A549/ATCC NSCLC = test system: A549/ATCC NSCLC
786-0 renal = test system: 786-0 renal
COLO 205 colon = test system: COLO 205 colon
DU-145 prostate = test system: DU-145 prostate
K-562 leukemia = test system: K-562 leukemia
MALME-3M melanoma = test system: MALME-3M melanoma
MDA-MB-231 breast = test system: MDA-MB-231 breast
RXF 393 renal = test system: RXF 393 renal
SF-268 CNS = test system: SF-268 CNS
SF-539 CNS = test system: SF-539 CNS
UACC-257 melanoma = test system: UACC-257 melanoma
M14 melanoma = test system: M14 melanoma

Row | SMILES | growth (NCI-H23 lung) | growth (NCI-H226 lung) | growth (NCI-H322M lung) | growth (HOP-62 NSCLC) | growth (NCI-H460 lung) | growth (HOP-92 NSCLC) | growth (NCI-H522 lung) | growth (A549/ATCC NSCLC) | growth (786-0 renal) | growth (COLO 205 colon) | growth (DU-145 prostate) | growth (K-562 leukemia) | growth (MALME-3M melanoma) | growth (MDA-MB-231 breast) | growth (RXF 393 renal) | growth (SF-268 CNS) | growth (SF-539 CNS) | growth (UACC-257 melanoma) | growth (M14 melanoma)
1 | CCCCCCCCCCCCCCC(C(=O)OCC)C(=O)OCC | 105% | 93.3% | 104% | 105% | 109% | 105% | 92.6% | 109% | 115% | 115% | 110% | 121% | 92.8% | 101% | 113% | 110% | 105% | 106% | 108%
2 | CCOC(=O)c1sc2nc(-c3cc4ccccc4o3)cc(-c3ccc(Cl)cc3)c2c1N | 98.9% | 89.2% | 112% | 107% | 110% | 71.1% | 88.6% | 123% | 118% | 115% | 99.6% | 102% | 88.5% | 106% | 124% | 97.3% | 120% | 114% | 112%
3 | COc1ccccc1/C=N\NC(=S)Nc1ccc(F)cc1 | 72.5% | 90.9% | 96% | 79.8% | 80.5% | 71% | 38.1% | 68% | 93.6% | 91.9% | 98.6% | 32.3% | 65% | 59.8% | 88.2% | 91.6% | 73.3% | 77.2% | 48.4%
4 | CC(C)OC(=O)c1ccc([N+](=O)[O-])cc1 | 103% | 106% | 111% | 110% | 109% | 84.1% | 105% | 101% | 109% | 123% | 116% | 117% | 131% | 102% | 116% | 119% | 112% | 101% | 108%
5 | CCCc1cc2c(cc1CN(Cc1cc3c(cc1CCC)OCO3)C(=N)OCC)OCO2 | 79.8% | 86.4% | 91.9% | 83.7% | 75.5% | 55% | 54.2% | 71.8% | 89.7% | 93.6% | 97.6% | 63.4% | 82.8% | 77.8% | 106% | 79.2% | 112% | 83.9% | 85.9%
6 | COc1ccc(C2=CC(c3ccc(OC)cc3Br)N3C=CSC3=N2)cc1 (stereo unspecified) | 96.9% | 66.6% | 72.8% | 75.6% | 90.6% | 77.4% | 67.9% | 41.8% | 83.7% | 80.3% | 66.2% | 9.34% (active) | 89.9% | 75% | 84.6% | 77.1% | 77.5% | 80% | 25.2%
7 | CCOC(=O)c1ccc(NC(=O)NC2=NCCS2)cc1 | 18.4% | 13.5% | 77.7% | 35.7% | 19.5% | 73.6% | 20.8% | 22.5% | 33.8% | 103% | 0.751% (active) | 58.6% | 8.27% (active) | 51.8% | -15.3% (active) | 40.4% | 1.9% (active) | 80.5% | 34.9%
8 | CCCCCCCCCCCCCCCCS(=O)(=O)Nc1cc(C(=O)NN)cc(C(=O)NN)c1 | 99.1% | 73.1% | 56.9% | 76.1% | 95.6% | 92.2% | 78.4% | 91.8% | 96.2% | 83.2% | 81% | 33.9% | 85.4% | 58.2% | 94.3% | 43.4% | 63.7% | 107% | 88%
9 | CCCCCCCCCCCCCCCCOc1ccc(S(=O)(=O)N(C)C)cc1[N+](=O)[O-] | 97.4% | 104% | 103% | 49.2% | 118% | 46.2% | 94.5% | 98.7% | 67.3% | 114% | 113% | 112% | 86.8% | 88.9% | 61.7% | 97.5% | 89.6% | 108% | 106%
10 | C#CC[C@@H]1C[C@]2(C)[C@H]3CC=C4[C@H]5CC(C)(C)CC[C@]5(C(=O)NCCCCN)CC[C@@]4(C)[C@]3(C)CC[C@H]2C(C)(C)[C@H]1OC(C)=O | 78.9% | 90.3% | 36% | 92.2% | -27.6% (active) | 2.98% (active) | 70.1% | 27.8% | 6.69% (active) | -49.7% (active) | -47.9% (active) | -30% (active) | 85% | -58.6% (active) | -43.3% (active) | 89.4% | 86.9% | 111% | 2.23% (active)
11 | CCOC(=O)c1c(NC(=O)c2ccccc2)sc2c(O)c(CN(CC)CC)ccc12 | 2.37% (active) | -21.7% (active) | 50.6% | -17.2% (active) | 4.01% (active) | 46.3% | -45.3% (active) | 11.4% | 18.5% | -74.7% (active) | -26.9% (active) | 7.52% (active) | 38.1% | 1.41% (active) | -27.4% (active) | 4.48% (active) | 6.42% (active) | 51% | 14.4%
12 | CC(C)N=C1CCCC1C(=S)SSC(=S)C1CCCC1=NC(C)C (stereo unspecified) | 75.5% | 90.6% | 86.7% | 24.5% | 47.5% | 103% | 8.07% (active) | 71.1% | 91.4% | 88.8% | 64.9% | 34.9% | 53.8% | 76.9% | 78.3% | 68.6% | 83.4% | 69.7% | 64.4%
13 | O=C1C(Cl)=C(N/N=c2/[nH][nH]/c(=N/NC3=C(Cl)C(=O)c4ccccc4C3=O)c3ccccc23)C(=O)c2ccccc21 | 82.5% | 74.8% | 58.4% | -10.5% (active) | 81.4% | 117% | 30.1% | 94.6% | 96% | 52.5% | 108% | 9.7% (active) | 84.8% | 42.8% | 73.7% | 41.7% | 47.3% | 97.7% | 92.8%
14 | COc1ccc(-c2[nH]nc(N)c2-c2cc(OC)c(OC)c(OC)c2)cc1 | 17.4% | 68.3% | 7.95% (active) | 22% | 7.6% (active) | 31.3% | -32% (active) | 19.3% | 24% | -61.6% (active) | 2.62% (active) | -15.6% (active) | 25.8% | -10.6% (active) | 20% | 15.1% | -13.1% (active) | 58.1% | -5.11% (active)
15 | CC1=C(C(=O)Nc2ccc(F)cc2)C(c2ccccc2)C2=C(CC(C)(C)CC2=O)N1 (stereo unspecified) | 72.2% | 84.9% | 95.9% | 96.1% | 73% | -3.3% (active) | 53.4% | 76.7% | 84.6% | 99.2% | 95.2% | 56% | 89.8% | 70% | 96.4% | 82.6% | 79.5% | 83.6% | 82.6%
16 | CN(C)c1ccc(N2Cc3ccccc3OC3=C2C(=O)c2c(O)ccc(O)c2C3=O)cn1 | -36.7% (active) | 6.21% (active) | -7.76% (active) | -45.8% (active) | 1.55% (active) | -65.2% (active) | -54.2% (active) | -19.7% (active) | -88.9% (active) | -81.9% (active) | -97.3% (active) | -20.8% (active) | -76.9% (active) | -93.6% (active) | -87% (active) | -32.5% (active) | -63% (active) | -89.9% (active) | -88.6% (active)
17 | O=C(CN1CCN(c2ccccc2)CC1)N1CCN(c2nnc(-c3ccc(Cl)cc3)c(-c3ccc(Cl)cc3)n2)CC1 | 82.3% | 68% | 89.9% | 66% | 47.9% | 71.3% | 59.7% | 54.8% | 40.1% | 51% | 76% | 22.4% | 126% | 76.4% | 49.9% | 65.2% | 60.2% | 61.6% | 69.5%
18 | C/C(=N\OC(=O)Nc1cccc(Cl)c1)c1ccccc1 | 106% | 92.1% | 97.6% | 95.8% | 105% | 132% | 91.9% | 89.2% | 99.4% | 117% | 102% | 90.1% | 98.2% | 103% | 87.5% | 113% | 104% | 104% | 108%
19 | COc1ccc(NC(=O)C2c3ccccc3C(=O)N(CC(C)C)C2c2cccs2)cc1 (stereo unspecified) | 95.2% | 92.7% | 110% | 90.1% | 94.3% | 94.1% | 92.3% | 89.5% | 98.8% | 105% | 98.9% | 88.8% | 113% | 92.1% | 79.2% | 95.1% | 98.9% | 97.2% | 106%
20 | COc1ccc(Sc2[nH]c(C=O)c3ccccc23)cc1 | 73.3% | 72.5% | 46.8% | 71% | 6.72% (active) | 53.8% | 75.2% | 34.5% | 70.1% | -0.0496% (active) | 74.6% | -0.59% (active) | 91.8% | 49.3% | 6.64% (active) | 78% | 64.9% | 91.4% | 76.6%
21 | CC(=O)c1ccc(-n2c(-c3cc(-c4ccsc4)n[nH]3)n[nH]c2=S)cc1 | 102% | 99.6% | 101% | 112% | 105% | 89.9% | 82.6% | 98.3% | 101% | 117% | 110% | 105% | 106% | 105% | 106% | 107% | 97.5% | 101% | 97.8%
22 | Oc1c(-c2cc(C(F)(F)F)[nH]n2)cc(Cl)c(OCc2ccc(Cl)cc2)c1-c1ccc(Cl)c(C(F)(F)F)c1 | 6% (active) | -13.2% (active) | 8.73% (active) | -20.9% (active) | 7.68% (active) | -12.1% (active) | -2.6% (active) | 11.6% | -21.4% (active) | -38.8% (active) | 10.2% | 5.9% (active) | -30.5% (active) | -5.89% (active) | -24.7% (active) | -5.51% (active) | -11.6% (active) | -2.82% (active) | -21% (active)
23 | O=C(/C=C/c1ccccc1)n1c(-c2ccccc2)nc2ccccc21 | 101% | 101% | 108% | 105% | 103% | 91.6% | 102% | 101% | 100% | 109% | 113% | 103% | 112% | 117% | 102% | 110% | 95.3% | 92.4% | 104%
24 | CNCCCNc1ccnc2cc(Cl)ccc12 | -50.4% (active) | -17.6% (active) | -40.7% (active) | -27.1% (active) | -28.2% (active) | -17.9% (active) | -62.3% (active) | 1.29% (active) | 3.83% (active) | -88.9% (active) | -5.31% (active) | 2.22% (active) | -90.3% (active) | -33.8% (active) | -63.3% (active) | -29.5% (active) | -66.7% (active) | -87.5% (active) | -32.6% (active)
